Data from PubChem BioAssay (NCI).
About 83,000 compounds went through this panel and 20% of them were active in at least one assay; those are over-represented in the sample as a whole.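 Plates (96-well) were seeded with cells, treated with compound at one concentration, and incubated for 48 hours before percent growth was determined.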 Values without a mark were called inactive. Active and inactive are the calls of the source. The calls were made as follows: active = growth percent below 10; inactive = the rest.

System: HL-60(TB) leukemia
Assay: NCI-60 one-dose screen, 48 h (100 = growth as untreated, 0 = no growth, -100 = all killed)
Details: 10 µM unless noted

**Q.** CC[C@@]12CC(C(=O)OC)=C3Nc4cc5c(cc4[C@@]34CCN(C[C@H]3O[C@H]31)[C@@H]24)[C@@H]1[C@H](O5)[C@@H](O)[C@@]2(CC)CC(C(=O)OC)=C3Nc4cc(O)ccc4[C@@]34CCN1[C@@H]24 was tested. Which growth did it give?
**A.** The growth was -39.1% (active).

**Q.** Which growth does the source give for C[C@H]1[C@@H](CC(=O)N[C@@H](Cc2coc3ccccc23)B(O)O)O[C@@H]2OC3(C)CC[C@H]4[C@H](C)CC[C@@H]1[C@@]24O3 here?
**A.** The growth was 11.2%.

**Q.** How did the growth turn out when COc1ccc(-c2nc3ccc(-c4nnc(SCc5ccccc5)o4)cc3[nH]2)cc1OC was run?
**A.** Its growth is 78.4%.

**Q.** COc1ccc(C2NC(=S)NC(C)=C2C(=O)OC(C)C)cc1OC (stereo not given) was tested. Which growth did it give?
**A.** Its growth is 100%.

**Q.** With O=C(O)c1cccc(-c2ccc(/C=N/NC(=O)c3[nH]c4ccc(Br)cc4c3-c3ccccc3)s2)c1 as the molecule, how does the growth read?
**A.** Its growth is 42.4%.
